Measurements from PubChem BioAssay AID463173 (ICCB-Longwood Screening Facility, Harvard Medical School, 2010).
Hit rate of the full screen: of about 52,000 compounds, about 4,300 (8.3%) were called active. The entries come from a sample that favours actives as a whole. A number with no mark means an inactive call. Cut-off read from the data, not from the text of the source: active = survival mostly below about 52% (no sharp cut-off); inactive = mostly above about 56%.

System: DeltatarO mutant
Assay: S. aureus survival, RN4220 and DeltatarO strains – OD600, teichoic acid synthesis inhibitors, primary screen (AID 463173)
Settings: S. aureus RN4220 wild type/DeltatarO growth, OD600, 18 h, hits give low values, screened at 18.75 µg/mL (by protocol)

| Compound | survival |
| --- | --- |
| CC(C)=CCC(C)(C)C1OCCN1C(=O)Nc1ccccc1 (stereo not drawn) | 95% |
| Cc1ccc(-c2nc3c(C)cccn3c2Nc2ccccc2C)s1 | 0% (active) |
| COc1ccc(NC(c2ccc(F)cc2)c2nnc(-c3ccccc3Cl)o2)cc1Cl (stereo not drawn) | 78% |
| CCCCOC(=O)c1ccc(NC(=O)CSc2nc3c(c(=O)[nH]2)CCC3)cc1 | 55% |
| COc1ccc2c(c1)cc1c(=O)n(CC(=O)NC3CCCCC3)nc(C)n12 | 70% |
| CCOC(=O)c1cccc(NC(=O)CCc2c(C)nc3c4cccnc4nn3c2C)c1 | 100% |
| Cc1cccc(NS(=O)(=O)c2ccc3c(c2)CCCN3C(=O)C2CCC2)c1C | 107% |
| COC(=O)c1c(SC)nc2ccccc2c1OCc1ccccc1C | 105% |
| CCn1c(NC(C)=O)nc2ccccc21 | 85% |
| CSc1nnc(-c2ccncc2)n1C | 97% |
| COc1cccc(-c2cc(C(F)(F)F)nc(NCCc3ccc(OC)c(OC)c3)n2)c1 | 4% (active) |
| CCOC(=O)c1noc2ncn(Cc3cccc(C#N)c3)c(=O)c12 | 130% |
| COc1ccc(CNC(=O)c2cnn(-c3ccc(F)cc3)c2-n2cccc2)cc1 | 89% |
| COc1cccc(C(=O)N(Cc2cccc(Cl)c2)Cc2ccco2)c1 | 68% |
| Cc1ccc(NC(=O)C(c2ccccc2)N2Cc3ccccc3C2=O)cc1Cl (stereo not drawn) | 75% |
| CC(=O)c1ccc(NC(=O)Cn2ncc3c4ccccc4n(Cc4ccccc4)c3c2=O)cc1 | 73% |
| Cc1cccc(NC(=O)C2CCCN(S(=O)(=O)c3ccc4c(c3)oc(=O)n4C)C2)c1C (stereo not drawn) | 83% |
| COc1cccc(C(=O)Nc2nc3nc(C)c(Cc4ccccc4)c(=O)n3[nH]2)c1 | 104% |
| O=C(Nc1ccc(F)cc1)c1ccc(Cn2nc(N3CCN(c4ccccc4)CC3)ccc2=O)o1 | 82% |
| Cc1cccc(C)c1-n1ncc(C(=O)Nc2ccc3c(c2)OCO3)c1C1CCN(C(=O)OC(C)(C)C)CC1 | 100% |
| CC1CN(C(=O)N2CCC(C(=O)NCCCc3ccccc3)CC2)c2cc(Cl)ccc2O1 (stereo not drawn) | 56% |
| Cc1ccc(NC(=O)C(Cc2c[nH]c3ccccc23)NC(=O)OC(C)(C)C)c(C)c1 (stereo not drawn) | 27% (active) |
| CCOC(=O)c1ccc(NC(=O)NCCOCCn2c(=O)oc3ccccc32)cc1 | 77% |

| Compound | survival |
| --- | --- |
| CCCN(C(=O)c1cc2c(s1)-c1ccccc1OC2)c1ccccc1F | -4% (active) |
| CCOC(=O)c1cnc2c(ccc3ccccc32)c1Nc1ccc(Cl)cc1 | 23% (active) |
| CCc1ccc(-n2c(=O)c3ccccc3n(CC(=O)NCCc3ccc(OC)c(OC)c3)c2=O)cc1 | 91% |
| Cc1ccc(-c2cn(-c3cccc(Cl)c3)c(S(=O)(=O)CC(=O)Nc3ccccc3F)n2)cc1 | 61% |
| O=C(NCC(c1cccnc1)N1CCc2ccccc21)c1ccccc1Br (stereo not drawn) | 56% |
| CCOc1ccc(CCNC(=O)CS(=O)(=O)Cc2nc(-c3ccc(OC)cc3)oc2C)cc1 | 83% |
| Cc1ccccc1Cn1c2ccccc2c2cnn(CC(=O)NCCc3ccccc3)c(=O)c21 | 96% |
| CCCN1CCN(CCCNC(=O)c2ccc3c(c2)sc2nc(-c4ccc(OCC)cc4)cn23)CC1 | 28% (active) |
| CCOC(=O)c1ccc(CN(Cc2ccccc2C)S(=O)(=O)c2ccc(F)c(C(=O)Nc3cccc(OC)c3)c2)cc1 | 75% |
| CC(C)Sc1oc(-c2cccs2)nc1S(=O)(=O)c1ccc(Cl)cc1 | 66% |
| Cc1c(Cl)cccc1NC(=O)c1ccc2c(c1)CCN2S(=O)(=O)c1ccccc1 | 39% (active) |
| CCc1ccccc1NC(=O)c1cc2nc(-c3ccc(Br)cc3)cc(C(F)(F)F)n2n1 | 84% |
| COc1cccc(NC(=O)c2sc3nc(C)c(C(=O)Nc4ccc(C)cc4C)c(-c4ccc(C)o4)c3c2N)c1 | 39% (active) |
| CCc1ccc(NC(=O)CSc2ccc(-c3sc(-c4ccccc4)nc3C)nn2)cc1 | 38% |
| COc1ccc(OC)c(CNC(=O)Cc2ccc(NC(=O)N3CCCCc4ccccc43)cc2)c1 | 99% |
| O=C(NCc1ccccc1)C(=O)NCC(c1cccnc1)N1CCN(c2ccccc2)CC1 (stereo not drawn) | 45% (active) |
| Cn1c(=O)c2c(-c3ccc(Cl)cc3)n(Cc3ccc(Cl)cc3)cc2n(C)c1=O | 56% |
| Cc1oc2c(cc(NS(=O)(=O)c3ccc(F)cc3)c3ccccc32)c1C(=O)OCc1ccccc1 | 54% |
| COc1ccccc1C(=O)Nc1cccc(C(=O)OCc2cc(=O)n3ccsc3n2)c1 | -4% (active) |
| Cc1ccc(-n2ncc(C(=O)NCCN3CCN(C)CC3)c2C2CCN(C(=O)OC(C)(C)C)CC2)c(C)c1 | 92% |
| O=S(=O)(Nc1ccc(-c2ccc(N3CCCC3)nn2)cc1)c1ccccc1Cl | 66% |
| COc1ccc(N2C(=O)CC(N3CCCCC3C)C2=O)cc1 (stereo not drawn) | 106% |
| Clc1ccccc1Nc1ncnc2c1nc1n2CCCCC1 | 8% (active) |

| Compound | survival |
| --- | --- |
| Cc1nc2ccn(Cc3cccnc3)c(=O)c2cc1C(=O)N1CCN(c2ccccc2)CC1 | 105% |
| Cc1ccc(C(=O)Nc2ccc3oc(-c4ccc(C(C)(C)C)cc4)nc3c2)cc1 | 70% |
| Cc1cc(C)cc(OCC(=O)Nc2cccc3cccnc23)c1 | 73% |
| Cc1cccc(Cn2cc(S(=O)(=O)c3cccc(Cl)c3)c(=O)c3cc(F)c(N4CCOCC4)cc32)c1 | 85% |
| Cc1cccc(-c2cc3nc(C)cc(NCCCn4ccnc4)n3n2)c1 | 88% |
| Cc1coc2c(C)c3oc(=O)c(CC(=O)N4CCCCC4)c(C)c3cc12 | 79% |
| COc1ccc(CCNC(=O)CCn2c(=O)c3ccccc3n(Cc3ccc(Cl)cc3)c2=O)cc1OC | 119% |
| COC(=O)c1c(N)n(-c2ccc(OC)c(OC)c2)c2nc3ccccc3nc12 | 94% |
| COc1cc(OC)cc(C(=O)Nc2ccc(S(=O)(=O)Nc3ncccn3)cc2)c1 | 82% |
| CCN(CC)S(=O)(=O)c1cccc(C(=O)Nc2ccccc2C(=O)Nc2ccc(OC)cc2)c1 | 78% |
| CCOc1ccc(CN2CCc3nc(N4CCN(c5ccccn5)CC4)ncc3C2)cc1OC | 120% |
| Cn1c(=O)c2c(nc(N3CCOCC3)n2Cc2ccccc2F)n(C)c1=O | 71% |
| COc1cc(OC)c(NC(=O)CCCn2nc(C)c3c(C)n(-c4ccccc4)nc3c2=O)cc1Cl | 32% (active) |
| Cc1ccc(C)c(-c2nn(CC(=O)Nc3cc(F)ccc3F)c(=O)c3c2CCCC3)c1 | 41% (active) |
| CC(C)C(c1nnnn1C(C)(C)C)N(Cc1cc2cc3c(cc2[nH]c1=O)OCCO3)C1CCCCC1 (stereo not drawn) | 109% |
| Cc1ccc2cc(CN(Cc3ccccc3)C(=O)C3CC3)c3nnnn3c2c1 | 100% |
| COc1ccc(CNC(=O)CCc2nc(-c3ccc(OC)cc3)no2)cc1 | 96% |
| O=C(NCCC1=CCCCC1)c1ccc2c(c1)N(Cc1cccc(Cl)c1)C(=O)c1ccccc1S2=O (stereo not drawn) | 37% (active) |
| COc1ccc(Br)cc1CNC(=O)CCCn1c(=O)c2cccn2c2ccccc21 | 39% (active) |
| CCN(CC)CCCNC(=O)C(=O)Nc1ccc2nc3n(c(=O)c2c1)CCCCC3 | 91% |
| COc1ccc(Cl)cc1S(=O)(=O)Nc1cccc(-c2ccc(N3CCOCC3)nn2)c1 | 97% |
| O=C(c1ccc2c(c1)N(Cc1ccc(Cl)cc1)C(=O)c1ccccc1S2(=O)=O)N1CCc2ccccc21 | 120% |
